Test [1] can be described thus: qHTS RealTime-Glo MT Cell Viability Assay in HEK293 cells - 0 hour (AID 1224880). Note: top concentration of the series differs between compounds; nearly all actives have a fitted effect of over 45% in size. The method in brief:
(§1)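 Tox21 screen in HEK293 using RealTime-Glo MT chemistry, with cells and reagent co-dispensed. Luminescence proportional to viable cell number was captured at intervals during 40 h compound exposure at 37 C.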
On the technique in general: Quantitative high-throughput screening tests each substance at several concentrations.

Test [2] can be described thus: A CellTox Green Cytotoxicity Assay to monitor cytotoxicity in HEK293 cells - 32 hour (AID 1224881). Note: nearly all actives have a fitted effect of over 40% in size. The method in brief: (§2)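 Seeding of HEK293 cells together with cytotoxicity dye preceded a 5 h incubation at 37 C/5% CO2. Test compounds in DMSO were then added and fluorescence monitored across 40 h.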
A short description of test [3]: A CellTox Green Cytotoxicity Assay to monitor cytotoxicity in HEK293 cells - 8 hour (AID 1224884). Note: nearly all actives have a fitted effect of over 35% in size. The method in brief:
as §2

A short description of test [4]: qHTS RealTime-Glo MT Cell Viability Assay in HepG2 cells - 16 hour (AID 1224885). Note: nearly all actives have a fitted effect of over 50% in size. The method in brief:
(§3)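 Real-time, nonlytic viability: 600 HepG2 cells/well mixed with NanoLuc enzyme plus prosubstrate; 5 h settle, compound (DMSO) added by pintool; luminescence monitored over 40 h at 37 C.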

A short description of test [5]: qHTS RealTime-Glo MT Cell Viability Assay in HEK293 cells - 24 hour (AID 1224886). For activity change, negative = cytotoxicity: top concentration of the series differs between compounds. Note: nearly all actives have a fitted effect of over 50% in size. Note: potency is the fitted concentration of half-maximal effect. Summed up:
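Cells + reagent dispensed (600 cells/well, HEK293) → 5 h at 37 C/5% CO2 → 23 nL compound in DMSO pinned → 40 h at 37 C → luminescence read at 0, 8, 16, 24, 32, 40 h.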

A short description of test [6]: qHTS RealTime-Glo MT Cell Viability Assay in HEK293 cells - 8 hour (AID 1224887). For activity change, negative = cytotoxicity: top concentration of the series differs between compounds. Note: nearly all actives have a fitted effect of over 50% in size. Note: potency is the fitted concentration of half-maximal effect. Summed up: as §1
Test [7] is described as follows: A CellTox Green Cytotoxicity Assay to monitor cytotoxicity in HEK293 cells - 16 hour (AID 1224888). Note: nearly all actives have a fitted effect of over 35% in size. Summed up: as §2
A short description of test [8]: qHTS RealTime-Glo MT Cell Viability Assay in HepG2 cells - 0 hour (AID 1224889). Note: nearly all actives have a fitted effect of over 50% in size. Summed up: as §3
The nature of test [9]: A CellTox Green Cytotoxicity Assay to monitor cytotoxicity in HepG2 cells - 32 hour (AID 1224883). Note: nearly all actives have a fitted effect of over 50% in size. Summed up: (§4)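 Nonlytic assay: viable cells exclude the dye, so fluorescence scales with cell death. HepG2 at 600 cells/well, compounds added after 5 h, signal read across 40 h.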
Test [10] is described as follows: A CellTox Green Cytotoxicity Assay to monitor cytotoxicity in HepG2 cells - 0 hour (AID 1224882). Note: nearly all actives have a fitted effect of over 35% in size. The method in brief: as §4

Unmarked numbers belong to inactive results. Inconclusive results are not listed. Calls of active or inactive are those of the source. Calls come from the whole dose curve; as a rule, active = well fitted curve in the direction sought with a large enough effect in the repeat runs; inconclusive = weak or mixed curves; inactive = no such curve, though single readings can be large; an effect the other way counts as inactive or inconclusive.
% is set by controls: 0 for no effect and ±100 for the full control effect.

Take `COc1cc(NS(=O)(=O)c2ccc(N)cc2)nc(OC)n1`: the Potency result in [1], in [2], in test [3], in test [5], in test [6] and in test [8] was “inactive” throughout. Moreover, the compound was classed as inactive in [4] and in test [7].
Take `CC(CC=O)CCCC(C)(C)O` (stereo unspecified): the Potency result in test [1], in test [2], in test [9], in test [3] and in test [5] was “inactive” in each case. In addition, the outcome in [4] and in test [7] was inactive.
Regarding `CCCCCCOc1ccccc1C(N)=O`, the Potency result in test [1], in test [2], in test [9], in [3] and in test [8] was “inactive” in each case. In addition, the call in test [4] and in test [7] was inactive.
Consider `CC(N)C(=O)OC(C)(C)Cc1ccc(Cl)cc1` (stereo unspecified), for which the Potency result in test [1], in test [2], in test [9], in [3], in test [5] and in test [8] was “inactive” in each case. Moreover, the compound was classed as inactive in test [4] and in test [7].
Consider `CCCCCCCC/C=C\CCCCCCCC(=O)OCCCC`, for which the activity change, negative = cytotoxicity in test [1] was -2.24% [at 15.8 µM]; in [8] it was -22.5% [at 15.8 µM]. Moreover, in [10], the cytotoxicity is -2.01% [at 15.8 µM]. Also, the cytotoxicity increase in test [9] was -13.6% [at 15.8 µM]. The activity change, negative = cytotoxic in [4] was 1.32% [at 15.8 µM]. Further, in [7], the activity change is -29.4% [at 15.8 µM].
In the case of `O=C(O)c1cc(Cl)cc([N+](=O)[O-])c1Cl`, the Potency result in test [1], in test [9], in test [3], in [5], in test [6] and in [8] was “inactive” each time. Moreover, the compound was classed as inactive in test [10], in test [4] and in test [7].
Take `O=C1CCCC(=O)O1`: the Potency result in [1], in [9], in test [3], in test [5], in [6] and in test [8] was “inactive” each time. For the same compound, the outcome in test [10], in test [4] and in [7] was inactive.
Consider `CC(C)NCC(O)COc1cccc2[nH]ccc12` (stereo unspecified), for which the Potency entry in test [1], in [9], in test [3], in [5], in test [6] and in test [8] was “inactive” each time. Besides, the compound was classed as inactive in test [10], in [4] and in [7].
On to `CC(S)C(=O)NCC(=O)O` (stereo unspecified), for which the Potency entry in test [1] and in test [5] was “inactive” throughout. The result in test [10] and in test [4] was inactive.
For the compound `O=S(=O)(O)CCN1CCN(CCO)CC1`, the Potency entry in test [1], in test [9], in [3], in test [5] and in [8] was “inactive” each time. Moreover, the outcome in [10], in [4] and in test [7] was inactive.
As for `O=C(NCCc1c[nH]c2ccccc12)c1cccnc1`, the Potency entry in test [1], in test [9], in [5] and in test [8] was “inactive” throughout. Further, the result in test [10], in test [4] and in [7] was inactive.
Turning to `O=C(O)c1cc(Br)c(O)c(Br)c1`, the Potency result in [1], in test [3], in [5], in test [6] and in [8] was “inactive” throughout. The compound was classed as inactive in test [10], in test [4] and in [7].
Turning to `CC(=O)OC(C)OC(=O)C(C)c1ccc(-c2ccccc2)c(F)c1` (stereo unspecified), the Potency entry in [1], in [9], in test [3], in [5], in [6] and in test [8] was “inactive” each time. Besides, the compound was classed as inactive in [4] and in test [7].
With `CC(C)OC(=O)CCCCC(=O)OC(C)C`, the Potency result in test [2], in test [9], in test [3], in [5], in test [6] and in test [8] was “inactive” each time. The result in test [10], in [4] and in test [7] was inactive.
As for `COc1cc(C(=S)N2CCOCC2)cc(OC)c1OC`, the Potency entry in [1], in test [9], in test [3], in test [5] and in test [8] was “inactive” throughout. Also, the compound was called inactive in test [10], in test [4] and in test [7].
In the case of `c1ccc2c(c1)ccc1c3ccccc3ccc21`, the Potency result in test [1], in [9], in test [5], in test [6] and in test [8] was “inactive” in each case. The compound was classed as inactive in test [10], in test [4] and in test [7].
As to `CC(C)NCC(O)COc1ccc(COCCOC(C)C)cc1` (stereo unspecified), the Potency result in test [1], in [9], in [3], in test [5] and in test [8] was “inactive” each time. Also, the result in test [10], in test [4] and in [7] was inactive.
Regarding `OCCN(CCO)c1cccc(Cl)c1`, the Potency entry in test [2], in [9], in test [3], in [5], in test [6] and in [8] was “inactive” throughout. Besides, the call in test [10], in test [4] and in test [7] was inactive.
Take `CCCCNc1ccc(C(=O)OCCN(C)C)cc1`: the Potency entry in test [1], in test [9], in test [3], in test [5] and in [8] was “inactive” in each case. The compound was classed as inactive in test [10], in test [4] and in [7].
Regarding `O=C(/N=N/C(=O)OCc1ccccc1)OCc1ccccc1`, the Potency entry in [2], in test [9], in [3], in test [5] and in test [6] was “inactive” throughout. Further, the call in [10], in test [4] and in test [7] was inactive.
Regarding `CC(C(=O)O)c1ccc2c(c1)CC(=O)c1ccccc1S2` (stereo unspecified), the Potency entry in test [1], in test [9], in test [3], in test [5], in test [6] and in test [8] was “inactive” in each case. Besides, the result in [4] and in test [7] was inactive.
`CCN(CC)CC(=O)Nc1c(C)cccc1C`: the Potency result in [2], in test [9] and in test [3] was “inactive” in each case. In addition, the outcome in [10], in test [4] and in [7] was inactive. Further, the values for the Potency in test [5] and in [6] were 9.52 µM (active) and 10.7 µM (active), respectively.
With `O=C(O)c1ccc(Cl)cc1Cl`, the Potency entry in test [1], in test [9], in test [3], in [5], in test [6] and in test [8] was “inactive” each time. Further, the compound was classed as inactive in test [10], in [4] and in test [7].
Consider `On1nnc2ccccc21`, for which the Potency result in test [1], in test [9], in test [3], in test [5] and in test [6] was “inactive” each time. The compound was called inactive in test [4] and in test [7].
With `CCOC(=O)[C@H](CCc1ccccc1)N[C@@H](C)C(=O)N1C(=O)N(C)C[C@H]1C(=O)O`, the Potency result in test [1], in test [9], in [3], in test [5], in [6] and in test [8] was “inactive” in each case. Besides, the compound was classed as inactive in test [4] and in [7].
Consider `O=C(O)Cc1ccc(Cl)cc1Cl`, for which the Potency result in [1], in test [5] and in test [6] was “inactive” in each case. Also, the call in test [4] and in [7] was inactive.

Values taken from PubChem BioAssay (Tox21).
